HIF-2a block = HIF-2a inhibition | 786-0 RCC cells HIF-2a reporter, luciferase luminescence, overnight | inhibition, % at 18.8 µM | 360,000 compounds, 0.72% hits | AID 624352;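 active means inhibition of the luminescence signal of 40% or more relative to plate controls, in a single-dose primary screen at 18.75 µM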
PPC-1+TRAIL kill = PPC-1 cancer cell killing with TRAIL present; PPC-1 cells + TRAIL, ATPLite viability luminescence; 220,000 compounds, 0.41% hits; cell killing (% activity), % at 4 µM or 5 µM; AID 1443;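 active means cell killing above 50% in the first pass at 4 µM, then a duplicate retest at 5 µM averaging 50% or more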;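 further: plate controls were cells with TRAIL plus DMSO for no effect and medium-only wells lacking cells for full effect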
Peg3 prom inh = Peg3 promoter activity inhibition; HeLa PEG-Prom luciferase reporter, luminescence, overnight; inhibition, % at 20 µM; 360,000 compounds, 1.7% hits; AID 588405;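 active means inhibition of at least 50% at 20 µM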
C8 TRAIL sens = sensitizes caspase-8 expressing cells to TRAIL; NB7+C8 cells + TRAIL, ATPlite viability luminescence; inhibition (viability loss, TRAIL sensitization), % at 10 µM; 360,000 compounds, 1% hits; AID 624354;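 active means compounds causing at least 50% loss of cell viability in the single-dose screen, relative to plate controls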
CF NFkB inh = cystic fibrosis NF-kB activation inhibition. KKLEB NF-kB-GFP reporter, PAF-induced, GFP fluorescence overnight. inhibition, % at 5 µM. 360,000 compounds, 0.86% hits;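 active means at least 50% inhibition at 5 µM, scaled per plate between neutral and stimulator controls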;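 further: PAF is a Pseudomonas aeruginosa culture filtrate used as stimulus; plate controls were PAF-stimulated DMSO wells for no effect and unstimulated DMSO wells for full effect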
KKLEB cytotox = counter-screen for CF NF-kB inhibitors: cytotoxicity. activity change (cytotoxicity), % at 5 µM. KKLEB CF airway cells viability, ATPlite luminescence, overnight; active compounds read low; cells stimulated with P. aeruginosa culture filtrate. AID 602141. 360,000 compounds, 0.36% hits;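 active means corrected activity change at or below -50% at 5 µM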
CF NFkB inh conf = confirmation of cystic fibrosis induced NF-kB inhibitors; shares compounds with CF NFkB inh; KKLEB CF airway cells, PAF-induced NF-kB-GFP fluorescence, overnight; inhibition, % at 5 µM; 1,300 compounds, 64% hits; AID 602472; in the data active means inhibition above about 40%;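 further: stimulus PAF is a Pseudomonas aeruginosa filtrate and not platelet activating factor; plate controls were DMSO wells with stimulus for no effect and unstimulated DMSO wells for full effect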
Mdm2 MdmX conf = Mdm2/MdmX (human) interaction inhibition, confirmed; shares compounds with HIF-2a block; SaOS-2 split-luciferase Mdm2/MdmX complementation, luminescence; inhibition, % at 8 µM; 740 compounds, 99% hits;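 active means mean inhibition of the luminescence signal across two replicates at or above 26 percent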
HIF-2a conf = confirmation of HIF-2a inhibitors; 1,800 compounds, 56% hits; inhibition, % at 18.8 µM; shares compounds with HIF-2a block; AID 651580; 786-0 RCC cells, HIF-2a luciferase reporter luminescence, overnight;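 active means mean inhibition across four replicates of at least 40 percent at the single tested concentration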
HIF-1a counter = inhibits HIF-1a reporter, a counter-screen for HIF-2a inhibitors | shares compounds with HIF-2a block | MiaPaCa-2 HIF-1a luciferase reporter, desferoxamine, overnight | inhibition, % at 18.8 µM | 1,800 compounds, 72% hits | AID 651589;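 active means mean inhibition of the reporter signal across four replicates at the single tested dose of 50% or more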
* marks the source's active call; other numbers are inactive results. Shown are actives, neighbours in structure and some others; about 3.1% of the full set was active somewhere.

`CC1CN(C(=O)CCC(=O)N2CCOCC2)c2ccccc2O1` (configuration not stated) gave HIF-2a block 5, Peg3 prom inh 2, C8 TRAIL sens -12, CF NFkB inh 17 and KKLEB cytotox 9.
Screening C=C1C(=O)O[C@@H]2[C@H]1[C@@H](OC(=O)/C(C)=C/C)C/C(C)=C\C(=O)/C=C(\C)[C@@H]2O returned HIF-2a block 95*, PPC-1+TRAIL kill 22, Peg3 prom inh 111*, C8 TRAIL sens 33, CF NFkB inh 86*, KKLEB cytotox -4, CF NFkB inh conf -11, Mdm2 MdmX conf 103*, HIF-2a conf 73* and HIF-1a counter 102*.
`COc1ccc(C(=O)N/N=C/c2c[nH]c3ccccc23)cc1` gave HIF-2a block -151, Peg3 prom inh -76, C8 TRAIL sens 2, CF NFkB inh -5 and KKLEB cytotox 0.
For CCOC(=O)CNC(=O)C1(NC(=O)CNC(=O)OCc2ccccc2)CCCC1 the results were HIF-2a block -9, Peg3 prom inh -12, C8 TRAIL sens -2, CF NFkB inh -20 and KKLEB cytotox 7.
O=C(NC1CCCC1)N[C@@H]1C=C[C@@H](CC(=O)N2CCOCC2)O[C@@H]1CO was read as HIF-2a block 9 and C8 TRAIL sens -9.
For CC(C)(C)C(=O)Cn1ncc(Br)c(Br)c1=O the results were HIF-2a block 94*, PPC-1+TRAIL kill 6, Peg3 prom inh 97*, C8 TRAIL sens 4, CF NFkB inh 78*, KKLEB cytotox -41, CF NFkB inh conf 38, HIF-2a conf 93* and HIF-1a counter 105*.
Cc1nn(-c2ccccc2)c(Cl)c1C(=O)NCC(=O)O was read as HIF-2a block 10, PPC-1+TRAIL kill 10, Peg3 prom inh -7, C8 TRAIL sens -9, CF NFkB inh -2 and KKLEB cytotox 2.
Screening CC(=C/c1ccccc1)/C=N/n1c(-c2ccncc2)n[nH]c1=S returned HIF-2a block 16, PPC-1+TRAIL kill 10, Peg3 prom inh -1, C8 TRAIL sens -9, CF NFkB inh 76*, KKLEB cytotox -4, CF NFkB inh conf 78* and Mdm2 MdmX conf 89*.
Screening CC(=O)Nc1cccc(-c2csc(N)n2)c1 returned HIF-2a block 5, PPC-1+TRAIL kill 0, Peg3 prom inh 1, C8 TRAIL sens -2, CF NFkB inh -20 and KKLEB cytotox 3.
COC(=O)C1=C(C(=O)OC)[C@@H]2N(Cc3ccccc3)c3ccccc3[C@@]23C[C@@H](C(=O)OC)N(C(=O)c2ccc(Br)cc2)C3=N1 was read as HIF-2a block 2, Peg3 prom inh 84*, C8 TRAIL sens 28, CF NFkB inh 69*, KKLEB cytotox -24, CF NFkB inh conf 78* and Mdm2 MdmX conf 98*.
COc1ccc(CCNc2ccc(C(CC(N)=O)NC(=O)Cc3ccc(Br)cc3)cc2[N+](=O)[O-])cc1 (configuration not stated) was read as HIF-2a block 7, PPC-1+TRAIL kill 14, Peg3 prom inh 21, C8 TRAIL sens -12, CF NFkB inh -41 and KKLEB cytotox -20.
For CNC(=O)c1ccc(S(=O)(=O)c2ccc(Cl)cc2)c(NC(C)=O)c1 the results were HIF-2a block 19, Peg3 prom inh 6, C8 TRAIL sens -8, CF NFkB inh 7 and KKLEB cytotox -7.
